In PubChem BioAssay (EPA / NIEHS):
Activity calls are given as the source filed them. The calls were made as follows: active = hit-call score of the fitted dose curve at least 0.9, where 1 is the maximum; inactive = score below 0.9.

Columns and labels:
[1] = read-out: TIMP metallopeptidase inhibitor 2 (TIMP2), TIMP2 (gene 7077); experiment: BSK_KF3CT_TIMP2: BioMAP Diversity Plus: KF3CT Assay for TIMP metallopeptidase inhibitor 2 (TIMP2) Biomarker Activity (AID 2283071); details: primary human keratinocytes with fibroblasts; actives raise or lower the signal
Method in brief: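 Co-culture of human primary keratinocytes and foreskin fibroblasts, measured 24 h after chemical dosing. TIMP-2 quantified by ELISA and fitted in both directions relative to DMSO. Cytotoxicity checked in parallel cultures by SRB total-protein staining.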

[2] = read-out: Transforming growth factor beta 1 (TGFb1), TGFB1 (gene 7040); experiment: BSK_KF3CT_TGFb1: BioMAP Diversity Plus: KF3CT Assay for Transforming growth factor beta 1 (TGFb1) Biomarker Activity (AID 2283072); details: primary human keratinocytes with fibroblasts; actives raise or lower the signal
Method in brief: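 Human keratinocyte/foreskin fibroblast co-culture; TGF-b1 measured by ELISA 24 h after dosing, fitted bidirectionally versus DMSO. Cytotoxicity checked in parallel cultures by total protein (SRB staining, 560 nm).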

[3] = read-out: C-C motif chemokine 2 (Homo sapiens) (UniProt P13500); experiment: BSK_KF3CT_MCP1: BioMAP Diversity Plus: KF3CT Assay for Monocyte Chemoattractant Protein 1 (MCP1/CCL2) Biomarker Activity (AID 2283073); details: primary human keratinocytes with fibroblasts; actives raise or lower the signal
Method in brief: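 ELISA readout of MCP-1 after 24 h chemical dosing of a human skin primary co-culture of keratinocytes and foreskin fibroblasts. Activity was fitted in both directions against DMSO.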

[4] = read-out: Matrix Metallopeptidase 9 (MMP9), MMP9 (gene 4318); experiment: BSK_KF3CT_MMP9: BioMAP Diversity Plus: KF3CT Assay for Matrix Metallopeptidase 9 (MMP9) Biomarker Activity (AID 2283074); details: primary human keratinocytes with fibroblasts; actives raise or lower the signal;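 as to AC50: MMP9 protein level quantified by ELISA in the co-culture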
Method in brief: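 Human keratinocyte and foreskin fibroblast co-culture exposed to chemicals for 24 h; MMP9 biomarker measured by ELISA, bidirectional fitting relative to DMSO; cytotoxicity tracked by SRB total protein staining in parallel cultures.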

[5] = read-out: urokinase plasminogen activator (uPA), PLAU (gene 5328); experiment: BSK_KF3CT_uPA: BioMAP Diversity Plus: KF3CT Assay for urokinase plasminogen activator (uPA) Biomarker Activity (AID 2283075); details: primary human keratinocytes with fibroblasts; actives raise or lower the signal
Method in brief: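 Primary human keratinocyte/foreskin fibroblast co-culture exposed to chemical; uPA measured by ELISA at 24 h. Bidirectional fit versus DMSO, with parallel SRB total-protein staining for cytotoxicity.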

CD40, CD40 (gene 958) [6] = experiment: BSK_LPS_CD40: BioMAP Diversity Plus: LPS Assay for CD40 Biomarker Activity (AID 2283076); details: primary human HUVEC with PBMC; actives raise or lower the signal
Method in brief: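 Cells were dosed, incubated 24 h, then assayed for CD40 by ELISA. Gain or loss of signal was analysed relative to DMSO controls. The culture paired human umbilical vein endothelium with peripheral blood mononuclear cells.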

[7] = read-out: E-selectin (Homo sapiens) (UniProt P16581); experiment: BSK_LPS_Eselectin: BioMAP Diversity Plus: LPS Assay for Eselectin Biomarker Activity (AID 2283077); details: primary human HUVEC with PBMC; actives raise or lower the signal
Method in brief: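 Primary human vascular co-culture (endothelium plus PBMC) was dosed with chemical, then E-selectin quantified by ELISA at 24 h. Endpoint values derive from bidirectional curve fitting relative to DMSO.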

[8] = read-out: Interleukin-8 (IL8), CXCL8 (gene 3576); experiment: BSK_LPS_IL8: BioMAP Diversity Plus: LPS Assay for Interleukin-8 (IL8) Biomarker Activity (AID 2283078); details: primary human HUVEC with PBMC; actives raise or lower the signal
Method in brief: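 Readout is IL-8 by ELISA, taken 24 h after compounds were added to LPS-stimulated endothelial/PBMC co-cultures. Both increases and decreases relative to DMSO control were scored through bidirectional fitting.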

[9] = BSK_LPS_SRB: Viability Assessment in the BioMAP Diversity Plus: LPS Assay (AID 2283079); details: primary human HUVEC with PBMC;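 also: total protein by sulforhodamine B absorbance as a cytotoxicity measure; measured one day after compound addition; fitted in both directions against DMSO so loss or gain of signal counts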
Method in brief: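 Readout is SRB absorbance at 560 nm (0.1% stain, TCA-fixed parallel cultures) as a total-protein cytotoxicity measure. Cells: primary human umbilical vein endothelium plus peripheral blood mononuclear cells, 24 h after chemical exposure; DMSO served as baseline.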

[10] = read-out: Interleukin-1 alpha (IL1a), IL1A (gene 3552); experiment: BSK_LPS_IL1a: BioMAP Diversity Plus: LPS Assay for Interleukin-1 alpha (IL1a) Biomarker Activity (AID 2283080); details: primary human HUVEC with PBMC; actives raise or lower the signal
Method in brief: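 ELISA read-out of IL-1 alpha from a human primary vascular co-culture (endothelium plus PBMC) under LPS, sampled 24 hours post-dosing. Activity was fitted in both directions relative to DMSO controls.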

[11] = read-out: Monocyte Chemoattractant Protein-1 (MCP1), CCL2 (gene 6347); experiment: BSK_LPS_MCP1: BioMAP Diversity Plus: LPS Assay for Monocyte Chemoattractant Protein-1 (MCP1) Biomarker Activity (AID 2283081); details: primary human HUVEC with PBMC; actives raise or lower the signal
Method in brief: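 Human endothelial–PBMC co-cultures were dosed with chemical, then LPS-driven MCP-1 levels were quantified by ELISA at 24 h. Activity in either direction was fitted versus DMSO negative control.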

[12] = BSK_LPS_PGE2: BioMAP Diversity Plus: LPS Assay for Prostaglandin E2 (PGE2) Biomarker Activity (AID 2283082); details: primary human HUVEC with PBMC; actives raise or lower the signal;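 as to AC50: secreted prostaglandin E2 measured by ELISA in LPS-stimulated co-culture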
Method in brief: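 HUVEC plus human PBMC co-culture stimulated with LPS; secreted PGE2 quantified by ELISA 24 h after chemical dosing. Activity fitted bidirectionally against DMSO baseline; parallel SRB staining (0.1% SRB after 10% TCA fixation, 560 nm) flags overt cytotoxicity.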

[13] = read-out: Macrophage colony-stimulating factor (MCSF), CSF1 (gene 1435); experiment: BSK_LPS_MCSF: BioMAP Diversity Plus: LPS Assay for Macrophage colony-stimulating factor (MCSF) Biomarker Activity (AID 2283083); details: primary human HUVEC with PBMC; actives raise or lower the signal
Method in brief: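 ELISA readout of M-CSF after 24 h compound exposure in a human endothelial/PBMC co-culture. Activity, in either direction, is fitted relative to DMSO vehicle.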

[14] = read-out: Tissue Factor, F3 (gene 2152); experiment: BSK_LPS_TissueFactor: BioMAP Diversity Plus: LPS Assay for Tissue Factor Biomarker Activity (AID 2283084); details: primary human HUVEC with PBMC; actives raise or lower the signal
Method in brief: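 ELISA signal for cell-surface Tissue Factor (CD142) was read 24 h after compound dosing of an LPS-stimulated human endothelial–PBMC primary co-culture. Gain or loss of signal was scored relative to DMSO.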

[15] = read-out: Tumor necrosis factor (Homo sapiens) (UniProt P01375); experiment: BSK_LPS_TNFa: BioMAP Diversity Plus: LPS Assay for Tumour Necrosis Factor alpha (TNFa) Biomarker Activity (AID 2283085); details: primary human HUVEC with PBMC; actives raise or lower the signal
Method in brief: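 Human umbilical vein endothelial cells co-cultured with PBMC and stimulated with LPS. TNFa was measured by ELISA 24 h after chemical dosing, fitted bidirectionally relative to DMSO.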

[16] = read-out: Vascular cell adhesion molecule 1 (VCAM1), VCAM1 (gene 7412); experiment: BSK_LPS_VCAM1: BioMAP Diversity Plus: LPS Assay for Vascular cell adhesion molecule 1 (VCAM1) Biomarker Activity (AID 2283086); details: primary human HUVEC with PBMC; actives raise or lower the signal
Method in brief: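 Human umbilical vein endothelial cells co-cultured with PBMC and stimulated with LPS; VCAM-1 measured by ELISA 24 h after dosing. Bidirectional curve fitting against DMSO baseline; cytotoxicity tracked in parallel by SRB total-protein staining.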

CD38, CD38 (gene 952) = experiment: BSK_SAg_CD38: BioMAP Diversity Plus: SAg Assay for CD38 Biomarker Activity (AID 2283087); details: primary human HUVEC with PBMC; actives raise or lower the signal
Method in brief: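 Human HUVEC plus PBMC co-culture stimulated with superantigen; CD38 measured by ELISA 24 h after chemical dosing. Fluorescence read-out, bidirectional fit against DMSO; cytotoxicity tracked in parallel by SRB and Alamar Blue.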

CD40, CD40 (gene 958) [17] = experiment: BSK_SAg_CD40: BioMAP Diversity Plus: SAg Assay for CD40 Biomarker Activity (AID 2283088); details: primary human HUVEC with PBMC; actives raise or lower the signal
Method in brief: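 Compounds were dosed onto a human primary endothelial–PBMC co-culture, and after 24 h CD40 was quantified by ELISA using a fluorescence signal. Activity in either direction was fitted relative to DMSO.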

CD69, CD69 (gene 969) = experiment: BSK_SAg_CD69: BioMAP Diversity Plus: SAg Assay for CD69 Biomarker Activity (AID 2283089); details: primary human HUVEC with PBMC; actives raise or lower the signal;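 as to AC50: cell surface CD69 protein quantified by ELISA with fluorescence detection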
Method in brief: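 ELISA, fluorescence read-out: CD69 on human umbilical vein endothelial cell + PBMC co-culture, 24 h post-dosing. Gain or loss of signal fitted bidirectionally against DMSO baseline.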

[18] = read-out: Monocyte Chemoattractant Protein-1 (MCP1), CCL2 (gene 6347); experiment: BSK_SAg_MCP1: BioMAP Diversity Plus: SAg Assay for Monocyte Chemoattractant Protein-1 (MCP1) Biomarker Activity (AID 2283090); details: primary human HUVEC with PBMC; actives raise or lower the signal
Method in brief: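 MCP-1 levels in the endothelial–PBMC SAg co-culture were quantified by ELISA at 24 h post-dosing; both increases and decreases versus DMSO scored. Cytotoxicity monitored by SRB total protein in parallel cultures.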

E-selectin (Homo sapiens), sequence (P16581 whole entry, looked up): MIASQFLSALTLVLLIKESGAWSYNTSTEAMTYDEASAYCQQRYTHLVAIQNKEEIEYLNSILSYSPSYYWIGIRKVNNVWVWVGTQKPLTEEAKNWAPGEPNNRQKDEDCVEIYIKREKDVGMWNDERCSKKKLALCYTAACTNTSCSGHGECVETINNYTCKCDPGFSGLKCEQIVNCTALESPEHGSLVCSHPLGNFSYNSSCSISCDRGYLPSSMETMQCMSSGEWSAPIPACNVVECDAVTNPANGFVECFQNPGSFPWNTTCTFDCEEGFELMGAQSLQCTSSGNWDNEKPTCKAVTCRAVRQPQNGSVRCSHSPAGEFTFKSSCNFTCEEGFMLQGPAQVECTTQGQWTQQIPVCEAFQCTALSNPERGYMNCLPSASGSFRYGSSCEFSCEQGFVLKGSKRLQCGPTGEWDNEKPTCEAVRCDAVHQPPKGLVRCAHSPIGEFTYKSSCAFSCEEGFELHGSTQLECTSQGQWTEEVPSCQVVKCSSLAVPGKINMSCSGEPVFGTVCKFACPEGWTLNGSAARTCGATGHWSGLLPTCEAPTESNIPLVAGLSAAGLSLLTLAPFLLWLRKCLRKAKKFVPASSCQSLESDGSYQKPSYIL
Tumor necrosis factor (Homo sapiens), sequence (P01375 whole entry, looked up): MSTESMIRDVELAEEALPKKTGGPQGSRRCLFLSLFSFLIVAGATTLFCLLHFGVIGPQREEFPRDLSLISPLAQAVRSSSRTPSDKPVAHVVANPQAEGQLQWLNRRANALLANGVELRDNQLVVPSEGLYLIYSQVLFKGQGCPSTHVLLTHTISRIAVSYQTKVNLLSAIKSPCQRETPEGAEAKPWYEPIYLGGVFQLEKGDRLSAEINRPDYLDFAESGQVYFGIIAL

## CCCCCc1ccc(N)cc1
[1]
  AC50: 20.8 µM (active)
[2]
  outcome: inactive
[3]
  outcome: inactive
[4]
  AC50: 13.7 µM (active)
[5]
  outcome: inactive
CD40, CD40 (gene 958) [6]
  outcome: inactive
[7]
  outcome: inactive
[8]
  outcome: inactive
[9]
  outcome: inactive
[10]
  outcome: inactive
[11]
  outcome: inactive
[12]
  AC50: 12 µM (active)
[13]
  outcome: inactive
[14]
  outcome: inactive
[15]
  outcome: inactive
[16]
  AC50: 20 µM (active)
CD38, CD38 (gene 952)
  outcome: inactive
CD40, CD40 (gene 958) [17]
  outcome: inactive
CD69, CD69 (gene 969)
  outcome: inactive
[18]
  outcome: inactive

## CC(C)(O)c1ccc(CNC(=O)c2cccnc2Oc2ccc3nonc3c2)cc1
[1]
  outcome: inactive
[2]
  outcome: inactive
[3]
  outcome: inactive
[4]
  outcome: inactive
[5]
  outcome: inactive
CD40, CD40 (gene 958) [6]
  outcome: inactive
[7]
  outcome: inactive
[8]
  outcome: inactive
[9]
  outcome: inactive
[10]
  outcome: inactive
[11]
  outcome: inactive
[12]
  outcome: inactive
[13]
  outcome: inactive
[14]
  outcome: inactive
[15]
  AC50: 1.49 µM (active)
[16]
  outcome: inactive
CD40, CD40 (gene 958) [17]
  outcome: inactive
CD69, CD69 (gene 969)
  outcome: inactive
[18]
  outcome: inactive

## O=C1CCC(C2CCCCC2)CC1
[2]
  outcome: inactive
[3]
  AC50: 29.6 µM (active)
[4]
  AC50: 31.8 µM (active)
[5]
  outcome: inactive
CD40, CD40 (gene 958) [6]
  outcome: inactive
[7]
  outcome: inactive
[8]
  outcome: inactive
[9]
  outcome: inactive
[10]
  outcome: inactive
[11]
  outcome: inactive
[12]
  outcome: inactive
[13]
  outcome: inactive
[14]
  outcome: inactive
[15]
  outcome: inactive
[16]
  outcome: inactive
CD38, CD38 (gene 952)
  outcome: inactive
CD40, CD40 (gene 958) [17]
  outcome: inactive
CD69, CD69 (gene 969)
  outcome: inactive
[18]
  outcome: inactive

## O=c1ccc2ccccc2o1
[2]
  outcome: inactive
[3]
  outcome: inactive
[4]
  outcome: inactive
[5]
  outcome: inactive
CD40, CD40 (gene 958) [6]
  outcome: inactive
[7]
  outcome: inactive
[8]
  outcome: inactive
[9]
  outcome: inactive
[10]
  outcome: inactive
[11]
  outcome: inactive
[12]
  outcome: inactive
[13]
  outcome: inactive
[14]
  outcome: inactive
[15]
  outcome: inactive
[16]
  outcome: inactive
CD38, CD38 (gene 952)
  outcome: inactive
CD40, CD40 (gene 958) [17]
  outcome: inactive
CD69, CD69 (gene 969)
  outcome: inactive
[18]
  outcome: inactive

## O=c1[nH]sc2ccccc12
[1]
  AC50: 32.2 µM (active)
[2]
  AC50: 30.7 µM (active)
[3]
  AC50: 30.4 µM (active)
[4]
  AC50: 31.2 µM (active)
[5]
  AC50: 33 µM (active)
CD40, CD40 (gene 958) [6]
  AC50: 7.06 µM (active)
[7]
  AC50: 25.9 µM (active)
[8]
  AC50: 22.1 µM (active)
[9]
  AC50: 25.7 µM (active)
[10]
  AC50: 8.77 µM (active)
[12]
  AC50: 3.94 µM (active)
[14]
  AC50: 17.7 µM (active)
[15]
  AC50: 9.18 µM (active)
[16]
  AC50: 9.14 µM (active)
CD40, CD40 (gene 958) [17]
  AC50: 7.92 µM (active)
CD69, CD69 (gene 969)
  AC50: 13.1 µM (active)
[18]
  AC50: 15.3 µM (active)
